Test results reported in PubChem BioAssay.
For part of these data: Potency and affinity values are given separately. Calls of active or inactive are those of the source. Unless noted, how the calls were made is not given here.

Key:
[1] = antimalarial activity against Dd2 strain (AID 2302;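 active means growth inhibition above 50% at the single 2 µM test dose, taken to imply half-maximal potency below 2 µM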;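 further: 0% = DMSO untreated growth and 100% = chloroquine plus artemisinin killed control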); conditions: P. falciparum Dd2 in RBCs, LDH growth readout, 72 h; at 2 µM; active compounds read high
[2] = human hepatoma cell viability loss – ATP luminescence, cytotoxicity control for P. falciparum antimalarial project, primary screen (AID 2303;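 active means inhibition above 50%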;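 further: 0% = DMSO wells and 100% = digitonin-killed cells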); conditions: HepG2 viability, 24-48 h, at 10 µM, active compounds read high
[3] = target: L-lactate dehydrogenase (Plasmodium falciparum (isolate CDC / Honduras)) (UniProt Q27743); assay: PfLDH activity inhibition – cell lysate, 3D7 strain, counter-screen for P. falciparum growth inhibition project (AID 2304);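 further: 0% = vehicle and 100% = reference inhibitor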; conditions: P. falciparum 3D7 crude extract, LDH APAD/NBT absorbance; at 2 µM; active compounds read high
Sequence of L-lactate dehydrogenase (Plasmodium falciparum (isolate CDC / Honduras)) (Q27743 whole entry, looked up): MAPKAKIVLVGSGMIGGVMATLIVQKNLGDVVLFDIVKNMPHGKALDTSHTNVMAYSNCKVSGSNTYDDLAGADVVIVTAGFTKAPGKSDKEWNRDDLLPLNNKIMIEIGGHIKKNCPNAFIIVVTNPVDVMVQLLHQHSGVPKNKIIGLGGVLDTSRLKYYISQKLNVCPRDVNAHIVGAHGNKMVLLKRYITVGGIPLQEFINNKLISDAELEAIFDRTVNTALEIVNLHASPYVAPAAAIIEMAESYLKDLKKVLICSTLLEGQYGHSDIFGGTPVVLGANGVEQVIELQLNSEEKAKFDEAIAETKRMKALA

[4] = inhibition of 3D7 malaria parasite growth – strain 3D7 (AID 2306);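 further: 0% = DMSO wells and 100% = chloroquine plus artemisinin control wells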; conditions: P. falciparum 3D7 erythrocytic growth, LDH absorbance, 72 h; at 2 µM; active compounds read high
[5] = target: Calcium-dependent protein kinase 1 (Plasmodium falciparum (isolate 3D7)) (UniProt P62344); assay: PfCDPK1 kinase inhibitors, biochemical, TCAMS library (AID 1159585; cut-off not given, nearly all actives have IC50 up to about 0.98 µM;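 further: inhibitors leave more ATP so luminescence rises with inhibition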); conditions: recombinant PfCDPK1, Kinase-Glo ATP depletion luminescence
Sequence of Calcium-dependent protein kinase 1 (Plasmodium falciparum (isolate 3D7)) (P62344 whole entry, looked up): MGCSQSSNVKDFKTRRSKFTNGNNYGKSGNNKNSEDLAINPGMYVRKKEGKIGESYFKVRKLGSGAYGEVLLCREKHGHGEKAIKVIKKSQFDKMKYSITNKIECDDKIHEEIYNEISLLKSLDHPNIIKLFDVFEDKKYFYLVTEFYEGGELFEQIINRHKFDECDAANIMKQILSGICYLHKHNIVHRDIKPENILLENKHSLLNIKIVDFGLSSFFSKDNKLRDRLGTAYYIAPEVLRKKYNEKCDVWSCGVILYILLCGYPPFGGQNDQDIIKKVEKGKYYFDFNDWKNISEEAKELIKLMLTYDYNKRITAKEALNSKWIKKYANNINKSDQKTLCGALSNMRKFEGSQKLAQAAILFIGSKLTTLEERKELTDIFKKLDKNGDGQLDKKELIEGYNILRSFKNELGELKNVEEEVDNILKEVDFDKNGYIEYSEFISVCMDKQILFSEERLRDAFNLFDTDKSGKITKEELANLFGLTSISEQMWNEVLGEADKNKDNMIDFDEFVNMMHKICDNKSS

[6] = target: Plasmodium falciparum protein kinase 6 (PK6, PF3D7_1337100) (UniProt Q8IDW1); assay: PfPK6 kinase inhibitors, biochemical, TCAMS library (AID 1159586); conditions: recombinant PfPK6, Kinase-Glo ATP depletion luminescence
Sequence of Plasmodium falciparum protein kinase 6 (PK6, PF3D7_1337100) (Q8IDW1 1-305): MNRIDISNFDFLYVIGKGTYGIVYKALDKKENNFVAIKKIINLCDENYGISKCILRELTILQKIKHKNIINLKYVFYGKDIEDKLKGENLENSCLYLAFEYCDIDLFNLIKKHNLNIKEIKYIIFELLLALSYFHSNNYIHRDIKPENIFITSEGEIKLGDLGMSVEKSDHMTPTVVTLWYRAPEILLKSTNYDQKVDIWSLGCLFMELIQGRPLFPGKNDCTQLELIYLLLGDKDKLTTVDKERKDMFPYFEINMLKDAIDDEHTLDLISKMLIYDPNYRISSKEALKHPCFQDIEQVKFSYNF

[7] = target: Protein kinase 7 (PK7), Plasmodium falciparum 3D7 (PF3D7_0213400) (UniProt Q7YTF7); assay: inhibition of Plasmodium PK7 catalytic activity – biochemical, TCAMS antimalarial set, Kinase-Glo luminescence (AID 1159587); conditions: recombinant PfPK7, Kinase-Glo ATP depletion luminescence
Sequence of Protein kinase 7 (PK7), Plasmodium falciparum 3D7 (PF3D7_0213400) (Q7YTF7 1-343): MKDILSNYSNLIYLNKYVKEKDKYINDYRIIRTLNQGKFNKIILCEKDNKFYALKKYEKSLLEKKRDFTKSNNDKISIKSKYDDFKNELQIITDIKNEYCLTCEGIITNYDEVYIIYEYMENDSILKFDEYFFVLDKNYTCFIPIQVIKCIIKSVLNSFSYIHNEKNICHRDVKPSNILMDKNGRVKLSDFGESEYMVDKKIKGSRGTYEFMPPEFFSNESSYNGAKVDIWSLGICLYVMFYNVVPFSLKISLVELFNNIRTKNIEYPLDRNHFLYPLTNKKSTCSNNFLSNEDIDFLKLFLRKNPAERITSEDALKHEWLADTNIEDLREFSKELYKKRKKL

[8] = target: Calcium-dependent protein kinase 4 (Plasmodium falciparum (isolate 3D7)) (UniProt Q8IBS5); assay: PfCDPK4 kinase inhibitors, biochemical, TCAMS library (AID 1159588; cut-off not given, nearly all actives have IC50 up to about 0.91 µM); conditions: recombinant PfCDPK4, Kinase-Glo ATP depletion luminescence
Sequence of Calcium-dependent protein kinase 4 (Plasmodium falciparum (isolate 3D7)) (Q8IBS5 whole entry, looked up): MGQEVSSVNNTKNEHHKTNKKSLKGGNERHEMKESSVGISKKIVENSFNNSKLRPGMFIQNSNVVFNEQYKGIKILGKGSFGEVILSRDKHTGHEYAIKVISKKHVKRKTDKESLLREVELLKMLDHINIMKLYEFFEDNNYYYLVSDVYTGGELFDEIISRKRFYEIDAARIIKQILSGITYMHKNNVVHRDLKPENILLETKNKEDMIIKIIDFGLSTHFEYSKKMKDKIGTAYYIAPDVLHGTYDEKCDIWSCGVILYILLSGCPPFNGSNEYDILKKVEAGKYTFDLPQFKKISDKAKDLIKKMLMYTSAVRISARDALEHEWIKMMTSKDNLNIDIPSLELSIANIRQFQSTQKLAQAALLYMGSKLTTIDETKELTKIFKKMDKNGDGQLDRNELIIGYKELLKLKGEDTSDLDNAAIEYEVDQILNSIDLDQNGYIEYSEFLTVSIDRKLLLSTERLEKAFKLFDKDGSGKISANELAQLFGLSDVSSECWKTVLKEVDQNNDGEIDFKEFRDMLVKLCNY

N=C(N)c1cc(Br)cc(NC(=O)Nc2cc(Br)cc(C(=N)N)c2)c1
active: growth inhibition [1] 76% | growth inhibition [4] 93%
inactive: inhibition [2] 0% | inhibition [3] -4% | outcome [5] | outcome [6] | outcome [7] | outcome [8]

Cc1cc(C(=O)NCc2ccc(-c3c(C)noc3C)cc2)n(-c2ccccc2)n1
inactive: inhibition [2] 4% | inhibition [3] 3% | outcome [5] | outcome [6] | outcome [7] | outcome [8]
active: growth inhibition [1] 90% | growth inhibition [4] 92%

COc1cc(C2C(Oc3ccccc3)C(=O)N2Cc2ccc(F)cc2)cc(OC)c1OC (stereo not drawn)
active: growth inhibition [1] 97% | growth inhibition [4] 100%
inactive: inhibition [2] -2% | inhibition [3] 4% | outcome [5] | outcome [6] | outcome [7] | outcome [8]

NC1CCCN(Cc2cccc(-c3ccc(-c4nc5ccc(F)cc5[nH]4)cc3)c2)C1 (stereo not drawn)
active: growth inhibition [1] 99% | growth inhibition [4] 101%
inactive: inhibition [2] 40% | inhibition [3] -3% | outcome [5] | outcome [6] | outcome [7] | outcome [8]

CCOc1ccccc1CON1C(N)=NC(N)=NC1(C)C
inactive: growth inhibition [1] 1% | inhibition [3] -2% | outcome [5] | outcome [6] | outcome [7] | outcome [8]
active: inhibition [2] 66% | growth inhibition [4] 90%

CCn1c2ccccc2c2cc(Cc3cnc(N)nc3N)ccc21
inactive: growth inhibition [1] -2% | inhibition [2] 28% | inhibition [3] 5% | outcome [5] | outcome [6] | outcome [7] | outcome [8]
active: growth inhibition [4] 94%

c1ccc(-c2cc(NCCCCNc3cc(-c4ccccc4)nc4ccccc34)c3ccccc3n2)cc1
active: growth inhibition [1] 97% | inhibition [2] 70% | growth inhibition [4] 102%
inactive: inhibition [3] 0% | outcome [5] | outcome [6] | outcome [7] | outcome [8]

COc1cc(NC(=O)/C=C/c2cc3ccccc3n2C)ccc1OCCN(C(C)C)C(C)C
active: growth inhibition [1] 68% | growth inhibition [4] 99%
inactive: inhibition [2] 16% | inhibition [3] 4% | outcome [5] | outcome [6] | outcome [7] | outcome [8]

Cc1cc(NS(=O)(=O)c2cccc(C(C)N3CCC(N4CCCC4)CC3)c2)ccc1C(C)C (stereo not drawn)
active: growth inhibition [1] 53% | growth inhibition [4] 100%
inactive: inhibition [2] 30% | inhibition [3] -2% | outcome [5] | outcome [6] | outcome [7] | outcome [8]

COc1ccc(-c2cccc(NC(=O)c3ccc(C#N)cc3)c2)cc1CN(C)CCN(C)C
active: growth inhibition [4] 90%
inactive: growth inhibition [1] 18% | inhibition [2] 14% | inhibition [3] 3% | outcome [5] | outcome [6] | outcome [7] | outcome [8]

CNC(=O)c1cnc(Nc2ccc(N3CCOCC3)cc2)nc1Nc1cccc(OC)c1
active: growth inhibition [4] 96%
inactive: growth inhibition [1] 41% | inhibition [2] 2% | inhibition [3] -2% | outcome [5] | outcome [6] | outcome [7] | outcome [8]

O=C(NC1CCN(CC2(c3ccccc3F)CCCC2)CC1)c1ccn[nH]1
active: growth inhibition [1] 91% | growth inhibition [4] 93%
inactive: inhibition [2] -5% | inhibition [3] -1% | outcome [5] | outcome [6] | outcome [7] | outcome [8]

CC(C)Oc1ccc(CCCON2C(N)=NC(N)=NC2(C)C)cc1
inactive: inhibition [3] 0% | outcome [5] | outcome [6] | outcome [7] | outcome [8]
active: growth inhibition [1] 94% | inhibition [2] 66% | growth inhibition [4] 96%

c1ccc(-c2ccc(-c3csc(Nc4ccncc4)n3)cc2)cc1
active: growth inhibition [1] 97% | growth inhibition [4] 101%
inactive: inhibition [2] 30% | inhibition [3] 3% | outcome [5] | outcome [6] | outcome [7] | outcome [8]

CCCCN1CCN(CCCCNc2c3ccccc3nc3ccccc23)CC1
inactive: growth inhibition [1] 5% | inhibition [2] 27% | inhibition [3] 4% | outcome [5] | outcome [6] | outcome [7] | outcome [8]
active: growth inhibition [4] 100%

O=C(Nc1cc(Cl)cc(Cl)c1)Nc1ccccc1C(=O)NC1CCCCC1
inactive: inhibition [2] 12% | inhibition [3] 4% | outcome [5] | outcome [6] | outcome [7] | outcome [8]
active: growth inhibition [1] 100% | growth inhibition [4] 101%

Cc1[nH]c(C)c(-c2ccc(OCCOc3ccc(C(F)(F)F)cn3)cc2)c(=O)c1Br
inactive: inhibition [2] 25% | inhibition [3] 3% | outcome [5] | outcome [6] | outcome [7] | outcome [8]
active: growth inhibition [1] 97% | growth inhibition [4] 97%

COc1ccc2nc(C)cc(Nc3ccc(Oc4ccc5ccccc5c4Cl)c(Cl)c3)c2c1
inactive: inhibition [2] 32% | inhibition [3] 7% | outcome [5] | outcome [6] | outcome [7] | outcome [8]
active: growth inhibition [1] 98% | growth inhibition [4] 100%

COc1cc2c(cc1OC)CN(CCc1ccc(NC(=O)c3cc4cc(Cl)ccc4[nH]3)cc1)CC2
active: growth inhibition [4] 90%
inactive: growth inhibition [1] 6% | inhibition [2] 3% | inhibition [3] 2% | outcome [5] | outcome [6] | outcome [7] | outcome [8]

CCN(CC)c1ccc(C(=O)Cn2ccc(=N)cc2)cc1
inactive: inhibition [3] 3% | outcome [5] | outcome [6] | outcome [7] | outcome [8]
active: growth inhibition [1] 64% | inhibition [2] 92% | growth inhibition [4] 84%

Cc1cccc2[nH]c(-c3ccc(-c4ccc(CNCCCN5CCCC5=O)cc4)cc3)nc12
active: growth inhibition [4] 100%
inactive: growth inhibition [1] 47% | inhibition [2] 7% | inhibition [3] -5% | outcome [5] | outcome [6] | outcome [7] | outcome [8]
